# Reference: PubChem BioAssay (NCATS)
# Results filed as inconclusive are left out. Entries that show only a call come without a potency. The source made the active and inactive calls. Calls follow the shape of the dose curve; as a rule, active = well fitted inhibition curve with a large enough effect; inconclusive = small, poorly fitted or top-dose-only effect; inactive = no such curve, though single readings can be large or run the other way. Where a SMILES comes first, the peptide text is derived from it. [ ]: non-standard residue; d: D form. pGlu = O=C1CC[C@@H](C(=O)O)N1; Thz = O=C(O)[C@@H]1CSCN1
# Assay: P-glycoprotein substrates identified in KB-3-1 adenocarcinoma cell line, qHTS therapeutic library screen (AID 1346986); also: nearly all actives have a fitted effect of over 60% in size;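 also: potency is for cytotoxicity meaning loss of cell viability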
# Settings: KB-3-1 parental cells viability, CellTiter-Glo, 72 h; series mostly up to 44.5 µM
# Method: The ATP-binding cassette transporters P-glycoprotein (P-gp) is known to limit brain penetration of many chemotherapy drugs. […] We used the CellTiter-Glo viability assay to test library compounds against the parental KB-3-1 human cervical adenocarcinoma cell line and the colchicine-selected sub-line KB-8-5-11 that over-expresses P-gp. KB-8-5-11 cells were also tested in the presence of a P-gp inhibitor (tariquidar) to assess reversability of transporter-mediated resistance. Of the tested compounds, a total of 90 P-gp substrates were identified including 55 newly identified P-gp substrates. Substrates were confirmed using an orthogonal killing assay against HEK-293 cells transfected with P-gp. As exemplars, we confirmed that AT7159 (cyclin-dependent kinase inhibitor); AT9283, (Janus kinase 2/3 inhibitor); ispinesib (kinesin spindle protein inhibitor); gedatolisib (PKI-587, phosphoinositide 3-kinase/mammalian target of rampamycin inhibitor); GSK-690693 (AKT inhibitor); and KW-2478 (heat shock protein 90 inhibitor) were substrates , and direct ATPase stimulation was assessed. ABCG2 was also found to confer high levels of resistance to AT9283, GSK-690693 and gedatolisib, while ispinesib, AT7519 and KW-2478 were weaker substrates.
# The HeLa derivative cell line, KB-3-1, and its colchicine-selected, P-gp-overexpressing subline, KB-8-5-11 were maintained in DMEM with 10% FCS and Pen/Strep with glutamine at 37 degree C in 5% CO2. For KB-8-5-11 cells, colchicine was added to the medium at a concentration of 100 ng/mL. HEK-293 cells transfected with empty vector (pcDNA) or vector containing human ABCB1 (MDR-19) or ABCG2 (R-5) have been described previously (Robey, Lin, Qiu, Chan & Bates, 2011) and were maintained in EMEM supplemented with 10% FCS, Pen/Strep and glutamine with 2 mg/ml G418 to select for the expression of the transporter. Cultures were confirmed to be free of mycoplasma infection using the MycoAlert Mycoplasma Detection Kit (Lonza, Walkersville, MD). For the screen, assay medium was identical to culture medium except for KB-8-5-11 where colchicine was excluded from the medium.
# All cell lines were plated into 1536-well plates at 500 cells/well in 5 uL media. Compounds were then pinned in dose-response using a 1536-head pin tool (Kalypsis, San Diego, CA) and plates were incubated at 37 degree C in 5% CO2 for an additional 72 h. CellTiter-Glo reagent (Promega) was dispensed into the wells, incubated for 5 min and luminescence was read on a ViewLux instrument (Perkin-Elmer). Cytotoxic compounds were defined as those that yielded a curve class of -1.1, -1.2, -2.1, -2.2, -2.3, or -2.4, a maximum response of >50% and an AC50 of < 10 uM. Cherry-picked hits from screening analysis were tested with both the KB pair of cell lines, and the pcDNA (empty vector control) and MDR-19 (P-gp overexpressing) pair were tested, in the absence and presence of tariquidar.
# Potency is read from the fitted curve at half-maximal effect.
Structure (SMILES),Potency,outcome
O=[N+]([O-])c1ccc(CNc2nc(NCc3cccc(C(F)(F)F)c3)nc3nc[nH]c23)cc1,inactive,–
CN1[C@@H]2CC[C@H]1CC(OC(c1ccccc1)c1ccccc1)C2 (some centres not stated),inactive,–
N#C/C(=C\c1ccc(O)c(O)c1)C(=O)NCc1ccccc1,inactive,–
O=C(O)CC1CC(c2ccccc2)=NO1 (configuration not stated),inactive,–
C[C@H](O)[C@H](O)[C@H]1CNc2nc(N)[nH]c(=O)c2N1,inactive,–
Cc1onc(-c2c(F)cccc2Cl)c1C(=O)N[C@@H]1C(=O)N2[C@@H]1SC(C)(C)[C@@H]2C(=O)O,inactive,–
C/C(=N\O)c1ccc(OCC(=O)N2CCCCC2)cc1,inactive,–
CCNc1nc2c(ncn2[C@H]2C[C@H](O)[C@@H](CO)O2)c(=O)[nH]1,inactive,–
CC1(C)S[C@@H]2[C@H](NC(=O)[C@H](NC(=O)N3CCN(S(C)(=O)=O)C3=O)c3ccccc3)C(=O)N2[C@H]1C(=O)O,inactive,–
CC1(C)[C@@H](O)CC[C@]2(C)[C@H]3C(=O)C=C4[C@@H]5C[C@@](C)(C(=O)O)CC[C@]5(C)CC[C@@]4(C)[C@]3(C)CC[C@@H]12,inactive,–
O=C(O)Cc1cccc(-c2cc(CCCCCCc3ccc(O[C@H]4O[C@H](CO)[C@@H](O)[C@H](O)[C@@H]4O)c(-c4cccc(CC(=O)O)c4)c3)ccc2O[C@H]2O[C@H](CO)[C@@H](O)[C@H](O)[C@@H]2O)c1,–,inactive [at 0.354 µM]
COc1cc(CNC(=O)CCCC/C=C/C(C)C)ccc1O,inactive,–
CC(=O)O[C@H]1C[C@@]2(C)[C@@H](C[C@@H](O)[C@H]3[C@@]4(C)CC[C@@H](O)[C@@H](C)[C@@H]4CC[C@@]32C)/C1=C(\CCC=C(C)C)C(=O)O,inactive,–
N#C/C(=C\c1ccc(O)c(O)c1)C(=O)NCCCc1ccccc1,inactive,–
O=C1CC[C@@H](C(=O)N2CSC[C@H]2C(=O)O)N1 ([pGlu]-[Thz]-OH),inactive,–
CC(=O)c1ccc(OCC(=O)N2CCCCC2)cc1,inactive,–
CC1(C)[C@@H](O[C@H]2O[C@H](C(=O)O)[C@@H](O)[C@H](O)[C@H]2O[C@@H]2O[C@H](C(=O)O)[C@@H](O)[C@H](O)[C@H]2O)CC[C@]2(C)[C@H]3C(=O)C=C4[C@@H]5C[C@@](C)(C(=O)O)CC[C@]5(C)CC[C@@]4(C)[C@]3(C)CC[C@@H]12,inactive,–
Oc1cc(O)cc(/C=C/c2ccc(O)c(O)c2)c1,inactive,–
Nc1ncnc2c1c(I)cn2[C@@H]1C[C@H](N)[C@@H](O)[C@H]1O,14.6 µM (active),–
CC(=O)SCC(CC(=O)c1ccc(C)cc1)C(=O)O (configuration not stated),inactive,–
COc1cc(/C=C/C(=O)N2CCN(CC(=O)N3CCCC3)CC2)cc(OC)c1OC,inactive,–
COC(=O)[C@H]1[C@H]2C[C@@H]3c4[nH]c5cc(OC)ccc5c4CCN3C[C@H]2C[C@@H](OC(=O)/C=C/c2cc(OC)c(OC)c(OC)c2)[C@@H]1OC,inactive,–
